The source of these data is PubChem BioAssay (EPA / NIEHS).

Results filed as inconclusive are left out. Where a structure was tested more than once in an assay, its records may differ in their call. The source made the active and inactive calls. How the source made its calls: active means hit-call score of the fitted dose curve at least 0.9, where 1 is the maximum; inconclusive means response in the unintended direction; inactive means score below 0.9.

A short description of experiment [1]: NVS_IC_rCaBTZCHL: NovaScreen (NVS) Ion Channel Assay for Calcium Channel, Type L, Benzothiazepine Site (CaBTZCHL) (AID 2283337). Summed up: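 Test chemicals were added to rat cortical membranes and incubated 1.5 h with a tritiated or iodinated radioligand for the benzothiazepine site. Bound ligand was separated by filtration and counted. Actives from the 25 uM duplicate screen were retested in concentration series.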

Experiment [2] has as its system NCBI gene 100848466. Put plainly: NVS_NR_bPR: NovaScreen (NVS) Nuclear Receptor Binding Assay for bovine Progextron Receptor (PR) (AID 2283343). The method in brief: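 Scintillation counts of bound radioligand were read 18 hours after chemical addition to membranes extracted from bovine uterus. Displacement was scored as loss of signal relative to DMSO controls. Screening began at 25 uM in duplicate.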

Experiment [3] has as its target Estrogen receptor (Homo sapiens) (UniProt P03372). In words: NVS_NR_hER: NovaScreen (NVS) Nuclear Receptor Binding Assay for human Estrogen Receptor (ER) (AID 2283348). Summed up: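 MCF7-derived receptor extract, radiolabelled ligand, competitive displacement. Read: scintillation counts at 18 h. DMSO = negative control/baseline. Primary 25 uM duplicate; follow-up concentration–response.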

Experiment [4] has the same target. Put plainly: OT_ER_ERaERa_1440: Odyssey Thera (OT) 24-hour HEK293T Protein-Complementation Assay for Estrogen Receptor-alpha/-alpha Homodimer (AID 2283349).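 Further: hits raise fluorescence above DMSO for agonists and antagonists alike.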 Summed up: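 Cells (HEK293T) carrying the fragment-tagged ERα LBD (aa 310-547) pair are treated with chemical for 24 hours. Nuclear and/or cytoplasmic fluorescence is then quantified on a laser scanning cytometer. Activity is scored as signal gain against DMSO.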

Experiment [5] has the same target. In words: OT_ER_ERaERa_0480: Odyssey Thera (OT) 8-hour HEK293T Protein-Complementation Assay for Estrogen Receptor-alpha/-alpha Homodimer (AID 2283351).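 Further: rise in fluorescence from reassembled reporter fragments on ERα LBD homodimer in nucleus or whole cell.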 The method in brief:
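Cells were treated for 8 hours, then imaged on a laser scanning plate cytometer. Complementation of reporter fragments fused to the human ERα ligand-binding domain (residues 310-547) in HEK293T gave fluorescence, and gain of signal over vehicle was fitted.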

The target of experiment [6] is T1, Estrogen receptor (Homo sapiens) + Estrogen receptor beta (Homo sapiens) (UniProt P03372+Q92731). In words: OT_ER_ERaERb_0480: Odyssey Thera (OT) 8-hour HEK293T Protein-Complementation Assay for Estrogen Receptor-alpha/-beta Heterodimer (AID 2283352). Summed up:
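Compound added to HEK293T cells carrying split-reporter-tagged ER-alpha and ER-beta LBDs, incubated 8 hours, then imaged by laser scanning cytometer. Signal rise in nucleus, or nucleus and cytoplasm, over vehicle was fitted in the positive direction.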

The target of experiment [7] is human Peroxisome Proliferator-activated Receptor alpha (PPARa), PPARA (gene 5465) (UniProt Q07869). Put plainly: NVS_NR_hPPARa: NovaScreen (NVS) Nuclear Receptor Binding Assay for human Peroxisome Proliferator-activated Receptor alpha (PPARa) (AID 2283359).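 Further: activity means loss of TR-FRET signal versus DMSO baseline.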 The method in brief:
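TR-FRET signal measured at 1 h post-dosing; loss-of-signal versus DMSO negative control taken as activity. Extracted gene-protein, cell-free format. Initial single-point duplicates at 25 uM, then concentration-response retests.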

In experiment [8] the target is bovine Gamma-Aminobutyric Acid Type A Receptor Agonist (GABAR Agonist), GABRA1 (gene 780973) (UniProt P08219). In words: NVS_LGIC_bGABAR_Agonist: NovaScreen (NVS) Ligand-Gated Ion Channel Assay for bovine Gamma-Aminobutyric Acid Type A Receptor Agonist (GABAR Agonist) (AID 2283338). Summed up: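 Radioligand binding to bovine cerebellar membranes in agonist format, read by filter-based scintillation counting after 1 h. Primary screen in duplicate at 25 uM, with actives followed in concentration series. Gain of signal versus DMSO.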
bovine Gamma-Aminobutyric Acid Type A Receptor Agonist (GABAR Agonist), GABRA1 (gene 780973), sequence (P08219 whole entry, looked up): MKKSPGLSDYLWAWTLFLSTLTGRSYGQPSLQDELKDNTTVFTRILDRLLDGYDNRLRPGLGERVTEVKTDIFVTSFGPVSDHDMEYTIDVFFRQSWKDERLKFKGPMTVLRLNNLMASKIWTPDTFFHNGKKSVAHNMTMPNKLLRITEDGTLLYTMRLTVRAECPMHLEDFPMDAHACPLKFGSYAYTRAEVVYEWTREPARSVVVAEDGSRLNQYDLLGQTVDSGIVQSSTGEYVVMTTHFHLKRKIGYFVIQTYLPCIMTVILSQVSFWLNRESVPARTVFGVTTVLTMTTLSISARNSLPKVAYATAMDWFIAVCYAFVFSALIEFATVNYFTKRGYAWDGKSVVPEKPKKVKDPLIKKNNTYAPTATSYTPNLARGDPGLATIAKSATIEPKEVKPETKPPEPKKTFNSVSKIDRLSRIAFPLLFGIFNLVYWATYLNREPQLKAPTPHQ

The target in experiment [9] is T1, Estrogen receptor (Homo sapiens) + Estrogen receptor beta (Homo sapiens). Put plainly: OT_ER_ERaERb_1440: Odyssey Thera (OT) 24-hour HEK293T Protein-Complementation Assay for Estrogen Receptor-alpha/-beta Homodimer (AID 2283356).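 Further: heteromer of ER alpha and ER beta binding domains; hits raise reporter fluorescence and both agonists and antagonists give an increase.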 The method in brief: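 Stable HEK293T PCA line, ERα LBD 310-547 + ERβ LBD 263-489 fused to reporter fragments; 24 h treatment; fluorescence read by laser scanning cytometry; positive fitting direction relative to DMSO.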

Experiment [10] addresses Androgen Receptor/SRC-1 Co-activator, AR (gene 367) (UniProt P10275). Put plainly: OT_AR_ARSRC1_0960: Odyssey Thera (OT) 16-hour HEK293T Protein-Complementation Assay for Androgen Receptor/SRC-1 Co-activator (AID 2283353).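 Further: actives raise the signal above DMSO so potency reflects increased AR and SRC-1 complex.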 The method in brief:
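Stable HEK293T line carries AR and SRC-1 each linked to a Venus fragment; chemicals are applied for 16 h, cells imaged at two wavelengths, and the 488 nm nucleus/cytoplasm ratio is taken as the signal, rising relative to DMSO.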

Experiment [11] shares this target. Put plainly: OT_AR_ARSRC1_0480: Odyssey Thera (OT) 8-hour HEK293T Protein-Complementation Assay for Androgen Receptor/SRC-1 Co-activator (AID 2283354).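 Further: hits raise the complementation signal above DMSO so AC50 marks enhancers.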 Summed up: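 Split-Venus PCA, stable HEK293T, AR/SRC-1 fusions; 8 h exposure. Readout: 488nm N/C fluorescence ratio, ≥400 cells/image; fitted upward vs DMSO baseline.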
In experiment [12] the target is bovine Estrogen Receptor (ER), ESR1 (gene 407238) (UniProt P49884). In words: NVS_NR_bER: NovaScreen (NVS) Nuclear Receptor Binding Assay for bovine Estrogen Receptor (ER) (AID 2283345).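 Further: actives lower the bound radioligand count which means they displace the ER ligand.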 The method in brief:
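Cell-free radioligand binding with receptor from bovine uterine membranes, read by scintillation counting 18 h after dosing. Loss of specific binding was scored against DMSO; primary screen at 25 uM in duplicate, actives then run as concentration series.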

Experiment [13] has as its target human Constitutive Androstane Receptor (CAR), NR1I3 (gene 9970) (UniProt Q14994). Put plainly: NVS_NR_hCAR_Antagonist: NovaScreen (NVS) Nuclear Receptor Binding Assay for human Constitutive Androstane Receptor Antagonism (CAR) (AID 2283344). The method in brief:
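Single 25 uM duplicate primary screen, with concentration-series follow-up on actives. Cell-free binding format run in antagonist mode, TR-FRET signal taken 1 h post-dose; activity is signal loss relative to DMSO.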

The test system of experiment [14] is guinea pig Histamine Receptor (H2), gene 100729734. Put plainly: NVS_GPCR_gH2: NovaScreen (NVS) G Protein-Coupled Receptor Assay for guinea pig Histamine Receptor (H2) (AID 2283342). The method in brief: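 Guinea pig striatal membrane preparation with specific radioligand; bound counts measured by filtration and scintillation 1 h post-dosing, DMSO as baseline. Chemicals passing a 25 uM duplicate screen were titrated to a 50 uM maximum.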

Experiment [15] deals with Retinoic acid receptor alpha (Homo sapiens) (UniProt P10276). In words: NVS_NR_hRAR_Antagonist: NovaScreen (NVS) Nuclear Receptor Binding Assay for human Retinoic Acid Alpha Receptor Antagonism (RAR) (AID 2283358). The method in brief:
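Read-out: time-resolved FRET binding signal, 2 h post-dose, cell-free extracted protein. Antagonism scored as signal loss versus DMSO negative control. Primary single-concentration screen at 25 uM in duplicate; concentration series for actives.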

The target of experiment [16] is chimpanzee Androgen Receptor (AR), AR (gene 747460) (UniProt O97775). Put plainly: NVS_NR_cAR: NovaScreen (NVS) Nuclear Receptor Binding Assay for chimpanzee Androgen Receptor (AR) (AID 2283346). Summed up: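 Radioligand binding to chimpanzee AR expressed in Sf9/Sf21 cells, cell-free, measured 72 h after dosing by lysate-based scintillation counting. Loss of signal vs DMSO; initial duplicate screen at 25 uM, actives retested in concentration series.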

Experiment [17] has as its target Bile acid receptor (Homo sapiens) (UniProt Q96RI1). In words: NVS_NR_hFXR_Antagonist: NovaScreen (NVS) Nuclear Receptor Binding Assay for human Farnesoid X Receptor Antagonism (FXR) (AID 2283350). Summed up:
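Antagonist-format time-resolved FRET binding assay with extracted human receptor protein, read 1 hour after compound addition. Compounds first screened at 25 uM in duplicate, then actives tested in concentration series, with loss of signal relative to DMSO.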

Experiment [18] addresses Estrogen receptor beta (Homo sapiens) (UniProt Q92731). In words: OT_ER_ERbERb_0480: Odyssey Thera (OT) 8-hour HEK293T Protein-Complementation Assay for Estrogen Receptor-beta/-beta Homodimer (AID 2283357).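 Further: active means signal gain over DMSO baseline.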 Summed up: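 Homodimerization of ER-beta LBD measured by protein-fragment complementation in HEK293T; 8 h dosing; fixed, Draq5 counterstain; fluorescence intensity gain over DMSO baseline, positive fitting direction; laser scanning cytometry.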

Androgen Receptor/SRC-1 Co-activator, AR (gene 367), sequence (P10275 whole entry, looked up, the tested form may be a part): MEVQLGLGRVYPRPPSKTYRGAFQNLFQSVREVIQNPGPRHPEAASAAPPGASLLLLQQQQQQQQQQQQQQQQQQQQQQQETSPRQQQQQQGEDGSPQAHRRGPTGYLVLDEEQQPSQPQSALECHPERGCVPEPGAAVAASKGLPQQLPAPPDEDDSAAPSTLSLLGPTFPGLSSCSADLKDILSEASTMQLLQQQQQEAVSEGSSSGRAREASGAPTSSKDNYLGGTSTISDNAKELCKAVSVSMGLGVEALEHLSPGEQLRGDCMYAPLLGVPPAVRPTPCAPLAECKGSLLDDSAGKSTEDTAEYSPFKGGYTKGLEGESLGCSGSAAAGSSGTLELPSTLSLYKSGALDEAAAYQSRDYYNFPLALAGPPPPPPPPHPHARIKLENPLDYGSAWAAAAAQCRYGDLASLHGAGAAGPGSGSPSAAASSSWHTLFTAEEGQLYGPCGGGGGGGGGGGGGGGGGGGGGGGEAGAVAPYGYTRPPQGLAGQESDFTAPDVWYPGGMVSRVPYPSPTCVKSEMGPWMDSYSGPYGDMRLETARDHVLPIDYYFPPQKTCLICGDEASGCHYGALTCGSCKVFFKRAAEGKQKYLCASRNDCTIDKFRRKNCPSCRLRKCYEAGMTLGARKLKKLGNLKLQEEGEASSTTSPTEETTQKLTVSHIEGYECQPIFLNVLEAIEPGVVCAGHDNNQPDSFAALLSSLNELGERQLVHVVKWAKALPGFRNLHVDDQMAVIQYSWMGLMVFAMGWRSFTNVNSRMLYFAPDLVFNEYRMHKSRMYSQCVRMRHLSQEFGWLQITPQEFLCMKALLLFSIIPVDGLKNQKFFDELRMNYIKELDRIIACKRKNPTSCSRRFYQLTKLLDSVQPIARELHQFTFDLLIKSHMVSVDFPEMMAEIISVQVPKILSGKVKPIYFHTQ
bovine Estrogen Receptor (ER), ESR1 (gene 407238), sequence (P49884 whole entry, looked up): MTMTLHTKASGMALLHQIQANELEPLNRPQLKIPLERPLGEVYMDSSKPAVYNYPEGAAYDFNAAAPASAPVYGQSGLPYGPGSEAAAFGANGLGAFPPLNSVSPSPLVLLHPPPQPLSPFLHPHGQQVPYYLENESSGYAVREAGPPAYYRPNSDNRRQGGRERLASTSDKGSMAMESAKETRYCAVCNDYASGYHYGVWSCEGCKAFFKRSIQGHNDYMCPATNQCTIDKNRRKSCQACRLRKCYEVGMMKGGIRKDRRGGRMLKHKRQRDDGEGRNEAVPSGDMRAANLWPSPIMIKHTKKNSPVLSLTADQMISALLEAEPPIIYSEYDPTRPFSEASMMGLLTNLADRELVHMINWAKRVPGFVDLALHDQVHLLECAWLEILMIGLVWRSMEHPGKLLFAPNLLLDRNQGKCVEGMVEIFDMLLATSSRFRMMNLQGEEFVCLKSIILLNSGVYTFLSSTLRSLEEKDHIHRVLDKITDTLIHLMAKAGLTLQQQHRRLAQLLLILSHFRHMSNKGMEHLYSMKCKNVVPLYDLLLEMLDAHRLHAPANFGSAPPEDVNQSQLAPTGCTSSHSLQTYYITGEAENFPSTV
Estrogen receptor (Homo sapiens), sequence (P03372 whole entry, looked up): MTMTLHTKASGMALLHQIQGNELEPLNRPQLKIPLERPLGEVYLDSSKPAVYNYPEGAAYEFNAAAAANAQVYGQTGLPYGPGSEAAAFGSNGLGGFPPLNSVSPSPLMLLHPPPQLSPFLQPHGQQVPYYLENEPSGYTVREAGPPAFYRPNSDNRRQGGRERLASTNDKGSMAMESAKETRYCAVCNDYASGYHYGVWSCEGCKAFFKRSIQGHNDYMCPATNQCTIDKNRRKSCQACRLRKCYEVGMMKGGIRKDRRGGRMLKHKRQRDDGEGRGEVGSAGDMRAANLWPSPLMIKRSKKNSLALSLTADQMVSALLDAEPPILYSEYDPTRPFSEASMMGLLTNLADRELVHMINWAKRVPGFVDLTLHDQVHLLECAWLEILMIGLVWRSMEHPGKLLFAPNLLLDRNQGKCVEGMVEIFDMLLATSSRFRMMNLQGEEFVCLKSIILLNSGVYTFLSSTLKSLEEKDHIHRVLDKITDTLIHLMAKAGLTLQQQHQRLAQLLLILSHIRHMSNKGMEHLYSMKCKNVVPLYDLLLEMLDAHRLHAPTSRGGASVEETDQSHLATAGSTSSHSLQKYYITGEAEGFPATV
T1 sequence (P03372 whole entry, looked up): as above
T1 sequence (Q92731 whole entry, looked up): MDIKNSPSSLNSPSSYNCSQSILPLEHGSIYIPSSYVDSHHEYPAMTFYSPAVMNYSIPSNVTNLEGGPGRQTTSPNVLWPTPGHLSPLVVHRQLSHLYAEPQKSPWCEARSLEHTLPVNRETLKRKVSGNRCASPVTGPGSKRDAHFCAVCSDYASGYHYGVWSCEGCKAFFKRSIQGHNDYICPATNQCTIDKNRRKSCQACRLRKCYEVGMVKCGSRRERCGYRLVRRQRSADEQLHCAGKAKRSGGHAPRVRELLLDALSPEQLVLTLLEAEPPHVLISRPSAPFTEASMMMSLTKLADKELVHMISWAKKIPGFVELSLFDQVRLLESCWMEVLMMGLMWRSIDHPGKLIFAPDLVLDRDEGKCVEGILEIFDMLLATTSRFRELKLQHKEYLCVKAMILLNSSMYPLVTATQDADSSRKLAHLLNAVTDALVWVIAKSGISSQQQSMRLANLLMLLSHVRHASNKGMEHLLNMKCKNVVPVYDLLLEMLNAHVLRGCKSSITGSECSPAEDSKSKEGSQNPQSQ
Estrogen receptor beta (Homo sapiens), sequence (Q92731 whole entry, looked up, the tested form may be a part): as the sequence (Q92731 whole entry, looked up) above
human Peroxisome Proliferator-activated Receptor alpha (PPARa), PPARA (gene 5465), sequence (Q07869 whole entry, looked up): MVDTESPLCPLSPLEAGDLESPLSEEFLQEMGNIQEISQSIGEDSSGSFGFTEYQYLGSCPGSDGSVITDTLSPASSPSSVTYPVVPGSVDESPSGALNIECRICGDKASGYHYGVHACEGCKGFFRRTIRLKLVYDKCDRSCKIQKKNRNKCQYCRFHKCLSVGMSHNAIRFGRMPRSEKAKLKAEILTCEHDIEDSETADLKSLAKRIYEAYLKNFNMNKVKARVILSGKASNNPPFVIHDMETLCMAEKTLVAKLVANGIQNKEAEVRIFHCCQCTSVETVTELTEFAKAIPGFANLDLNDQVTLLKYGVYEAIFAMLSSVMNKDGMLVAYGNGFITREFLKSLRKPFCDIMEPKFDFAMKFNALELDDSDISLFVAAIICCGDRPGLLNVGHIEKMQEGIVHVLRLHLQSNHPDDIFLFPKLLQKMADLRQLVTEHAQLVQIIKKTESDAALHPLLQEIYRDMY

On to `CC(C)C(=O)Nc1ccc([N+](=O)[O-])c(C(F)(F)F)c1`, for which the outcome in [1], in experiment [2], in [3], in experiment [4], in experiment [5] and in experiment [6] was inactive. The molecule was called inactive in experiment [7].
Take `OC(Cn1cncn1)(Cn1cncn1)c1ccc(F)cc1F`: the molecule was classed as inactive in [8], in experiment [4], in [5] and in experiment [9].
In general, AC50 refers to the concentration giving half of the maximal activity seen. With `CCN(CC)C(=S)SSC(=S)N(CC)CC`, the call in experiment [3], in experiment [4], in experiment [5] and in experiment [6] was inactive. Also, the AC50 in experiment [10] was 59.6 µM (active); in [11] it was 23.9 µM (active); in experiment [9], 12 µM (active).
`OC[C@H]1O[C@@H]2O[C@H]3[C@H](O)[C@@H](O)[C@@H](O[C@H]4[C@H](O)[C@@H](O)[C@@H](O[C@H]5[C@H](O)[C@@H](O)[C@@H](O[C@H]6[C@H](O)[C@@H](O)[C@@H](O[C@H]7[C@H](O)[C@@H](O)[C@@H](O[C@H]1[C@H](O)[C@H]2O)O[C@@H]7CO)O[C@@H]6CO)O[C@@H]5CO)O[C@@H]4CO)O[C@@H]3CO`: the AC50 in experiment [12] is 1.18 µM (active); in [3], 0.472 µM (active). Further, the molecule was called inactive in experiment [4], in experiment [5], in experiment [6] and in experiment [9].
For `CCCCC(CC)C(=O)OCCOCCOCCOC(=O)C(CC)CCCC` (configuration not stated), the outcome in experiment [13], in experiment [12], in experiment [3], in experiment [4], in [5] and in experiment [6] was inactive. Besides, the call in experiment [10], in [11] and in experiment [9] was inactive.
With `CCn1nc(C)c2c1C(=O)NCC(c1ccc(O)cc1)=N2`, the outcome in [1], in [14], in experiment [4], in experiment [5], in [6] and in experiment [9] was inactive.
For `NC(=O)N1c2ccccc2C=Cc2ccccc21`, the outcome in experiment [8], in experiment [12], in [4], in [5], in experiment [6] and in experiment [9] was inactive. The result in experiment [15] was inactive.
For `C=CCc1cc(S(=O)(=O)c2ccc(O)c(CC=C)c2)ccc1O`, the outcome in [1], in [2], in experiment [3], in experiment [4], in [5] and in experiment [6] was inactive. Also, the outcome in experiment [9] was inactive. Moreover, the AC50 in [12] is 19.1 µM (active); in experiment [16], 33.1 µM (active); in experiment [3] it was 12.5 µM (active); in experiment [17] it was 18.2 µM (active); in experiment [10], 69.1 µM (active); in experiment [11] it was 82.7 µM (active). In experiment [7], the AC50 is 25 µM (active).
For the molecule `CCCCCCCCCCCCCCCCOS(=O)(=O)O`, the result in experiment [13], in experiment [4], in [5], in experiment [6], in [10] and in experiment [11] was inactive. Moreover, the result in experiment [9] and in [7] was inactive.
`NNC(=O)c1ccncc1`: the call in [3], in [4], in experiment [5], in experiment [6], in [9] and in [18] was inactive.
Regarding `CCCCCCCCN(C)C`, the outcome in experiment [1], in experiment [4] and in experiment [5] was inactive.
`Cn1cc[nH]c1=S`: the result in [2], in experiment [4], in [5], in experiment [6] and in experiment [9] was inactive.
With `CC1(C)C(=O)N(Cl)C(=O)N1Cl`, the result in experiment [4] was inactive.
With `CCCCCCOC(=O)CC(CC(=O)OCCCCCC)(OC(=O)CCC)C(=O)OCCCCCC`, the molecule was called inactive in [8], in [4], in experiment [5], in [6], in [10] and in [11]. Further, the result in experiment [9] was inactive.
In the case of `C[C@]12C=CC(=O)C=C1CC[C@H]1[C@@H]3C[C@@H](O)[C@](O)(C(=O)CO)[C@@]3(C)C[C@H](O)[C@@]12F`, the result in experiment [12], in experiment [4] and in [5] was inactive. Further, the half-maximal activity concentration (AC50) in experiment [16] is 32.6 µM (active); in experiment [3], 38.3 µM (active).
On to `O=C1CN(N=Cc2ccc([N+](=O)[O-])o2)C(=O)N1`, for which the molecule was classed as inactive in [8], in [4] and in experiment [5].
As to `CCc1cccc(CC)c1N`, the AC50 in experiment [3] was 10 µM (active). Besides, the molecule was called inactive in experiment [4], in [5], in [6], in [10] and in [9].
Turning to `CCCCCCCC/C=C\CCCCCCCC(=O)OC[C@@H](O)[C@H]1OC[C@H](O)[C@H]1O`, the call in experiment [18] and in experiment [15] was inactive.
Consider `COCc1nnc(-c2ccc[n+]([O-])c2)n1-c1c(Cl)c(Cl)cc2[nH]c(=O)c(=O)[nH]c12`, for which the molecule was called inactive in [18].
